Measurements published in PubChem BioAssay (NCATS).
Records with an inconclusive call do not appear. A call without a number means that no potency is given here. Calls of active or inactive are those of the source. The call rests on the fitted dose curve; in most records, active means well fitted inhibition curve with a large enough effect; inconclusive means small, poorly fitted or top-dose-only effect; inactive means no such curve, though single readings can be large or run the other way.

Experiment: Primary qHTS for inhibitors of nuclear receptor binding SET domain protein 2 (NSD2) in an RCH-ACV wild type WT cells (2C) (AID 1645877); further: nearly all actives have a fitted effect of over 70% in size
Conditions: RCH-ACV (leukaemia line) NSD2 WT (2C) viability, CellTiter-Glo, 72 h; series mostly up to 44.9 µM

Structure (SMILES)	Potency	activity change, negative = cell killing	outcome
CC(C)(O)C1CC=C(C(=O)OC[C@H]2O[C@@H](OC(=O)C3=CCC(C(C)(C)O)CC3)[C@H](O)[C@@H](O)[C@@H]2O)CC1 (stereo partly drawn)	inactive		
C[C@]12CCC[C@](C)(C(=O)O)C1CCC13CC(CO)C(CCC12)C3 (stereo partly drawn)	inactive		
COc1ccc(C2OCC3C(c4cc(OC)c5c(c4)OCO5)OCC23)cc1OC (stereo not drawn)	inactive		
COC(=O)C1=CO[C@@H](O[C@@H]2O[C@H](CO)[C@@H](O)[C@H](O)[C@H]2O)[C@@H]2C(C)CC(=O)[C@]12O (stereo partly drawn)	inactive		
C/C=C(/C)C(=O)OC1CC(C)(C)CC2C3=CCC4C5(C)CCC(OC6OC(C)C(OC7OC(C(=O)O)C(O)C(OC8OC(CO)C(O)C(O)C8OC8OC(CO)C(O)C(O)C8O)C7O)C(O)C6O)C(C)(C)C5CCC4(C)C3(C)C(OC(=O)/C=C/C=C/C=C/CCC)C(OC(C)=O)C12CO (stereo not drawn)		-14.8% [at 9.23 µM] (inactive)	
CCCC/C=C\CCCCCc1cc(=O)c2ccccc2n1C	inactive		
C=CC1(C)CC2CCC3C(C)(C(=O)O)CCCC3(C)C2=CC1=O (stereo not drawn)	inactive		
C/C=C/C=C/C=C/C(=O)O[C@@H]1[C@@H](OC)C2=C(C(=O)N(C(CCC(=O)O)C(=O)O)C2)[C@@]2(C)CCCC(C)(C)[C@H]12 (stereo partly drawn)	inactive		
CC(C)=CCC[C@](C)(O[C@@H]1O[C@H](CO[C@@H]2OC[C@H](O)[C@H](O)[C@H]2O)[C@@H](O)[C@H](O)[C@H]1O)[C@H]1CC[C@]2(C)[C@@H]1[C@H](O)C[C@@H]1[C@@]3(C)CC[C@H](O[C@@H]4O[C@H](CO)[C@@H](O)[C@H](O)[C@H]4O[C@@H]4O[C@H](CO)[C@@H](O)[C@H](O)[C@H]4O)C(C)(C)[C@@H]3CC[C@]12C	inactive		
CC1(C)C2CC[C@@]34CC(CC[C@H]3[C@]2(C)CC[C@@H]1O[C@@H]1O[C@H](CO)[C@@H](O)[C@H](O)[C@H]1O)[C@](C)(O)C4 (stereo partly drawn)	inactive		
CC(C)(CC(=O)N1CCCC1)NCC(=O)N1C[C@@H](F)C[C@H]1C#N	inactive		
O=C(O)c1ccnc(-c2cc(C(=O)NCCc3ccccc3)ccn2)c1	inactive		
C=CCc1cc(OC)c(OC(C)C(O)c2ccc(O)c(OC)c2)c(OC)c1 (stereo not drawn)	inactive		
COc1cc(O)cc2c1C(=O)OC(C)C2 (stereo not drawn)	inactive		
CC1=C2C(=O)C=C(CO)C2[C@H]2OC(=O)[C@H](C)[C@@H]2[C@@H](OC(=O)Cc2ccc(O)cc2)C1 (stereo partly drawn)	inactive		
CC1C(=O)OCC2=CC[N+]3([O-])CCC(OC(=O)C(C)(O)C1(C)O)C23 (stereo not drawn)	inactive		
C=C[C@@]1(C)CCC2=C([C@H]1OC(C)=O)[C@H](OC(C)=O)CC1[C@](C)(C(=O)OC)CC[C@H](OC(C)=O)[C@]21C (stereo partly drawn)	inactive		
O=C(OC[C@H]1O[C@H](O[C@H]2CO[C@H](CO)[C@@H](O)[C@@H]2O)[C@H](O)[C@@H](O)[C@H]1O)c1ccccc1	inactive		
CC(=O)OC1CC(C(C)(C)O)OC2CCC3(C)OC4=C(C(=O)C=C5C(C)C(OC(C)=O)C6(C)C(C)OC546)C(O)C3C12C (stereo not drawn)	inactive		
C[C@@H]1CC[C@]2(C(=O)O[C@@H]3O[C@H](CO[C@@H]4O[C@H](CO)[C@@H](O[C@@H]5O[C@@H](C)[C@H](O)[C@@H](O)[C@H]5O)[C@H](O)[C@H]4O)[C@@H](O)[C@H](O)[C@H]3O)CC[C@]3(C)C(=CCC4[C@@]5(C)C[C@@H](O)[C@H](O)[C@@](C)(CO)C5CC[C@]43C)C2[C@H]1C (stereo partly drawn)			inactive [at 9.23 µM]
C=C(C)[C@@H]1CC[C@]2(C(=O)O)CC[C@]3(C)C(CCC4[C@]5(C)C(CC[C@]43C)C(C)(C)[C@@H](O)[C@@H]5C(=O)O)C12 (stereo partly drawn)	inactive		
COc1cc2c(cc1O)CC(O)(CO)C(CO)C2c1ccc(OC2OC(CO)C(O)C(O)C2O)c(OC)c1 (stereo not drawn)	inactive		
COC(=O)c1ccc(OC)cc1O[C@@H]1O[C@H](CO[C@@H]2OC[C@@H](O)[C@H](O)[C@H]2O)[C@@H](O)[C@H](O)[C@H]1O	inactive		
CC(C)(OC1OC(CO)C(O)C(O)C1O)C1CCC(O)(CO)C2CC(=O)C(C)(O)C2C1 (stereo not drawn)	inactive		
C[C@]1(O)CC[C@@H]2C(C(=O)O)=CO[C@@H](O[C@@H]3O[C@H](COC(=O)/C=C/c4ccc(O)c(O)c4)[C@@H](O)[C@H](O)[C@H]3O)[C@@H]21	inactive		
CC(C)C1CCC(CO)=CC1/C=C(\CO)C(=O)OCC1(O)CCC(C(C)C)C2C=C(C(=O)O)COC(=O)C21 (stereo not drawn)	inactive		
OCC(O)C(c1c[nH]c2ccccc12)c1c[nH]c2ccccc12 (stereo not drawn)	inactive		
O=C(Cc1ccccc1)OC[C@H]1O[C@H](O[C@H]2O[C@H](CO)[C@@H](O)[C@H](O)[C@H]2O)[C@H](O)[C@@H](O)[C@@H]1O	inactive		
